From article PMC5540273 (PLoS ONE, 2017)

Columns and labels:
Conditions in all cases: concentration: 1 μM, replicates: in singlicate; n = 1
MEK5 = tested on: T1, MEK5
T1 construct: gene MAP2K5

MEK6 = tested on: T2, MEK6
T2 construct: gene MAP2K6

MELK = tested on: MELK
MERTK = tested on: MERTK
MET = tested on: MET
MINK = tested on: T3, MINK
T3 construct: gene MINK1

MKK7 = tested on: MKK7
MKNK1 = tested on: MKNK1
MKNK2 = tested on: MKNK2
MLCK = tested on: T4, MLCK
T4 construct: gene MYLK3
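Also: KINOMEscan kinase panel screen.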

| Structure (SMILES) | %Inh (MEK5) | %Inh (MEK6) | %Inh (MELK) | %Inh (MERTK) | %Inh (MET) | %Inh (MINK) | %Inh (MKK7) | %Inh (MKNK1) | %Inh (MKNK2) | %Inh (MLCK) |
| --- | --- | --- | --- | --- | --- | --- | --- | --- | --- | --- |
| Cc1ccc(O)cc1Nc1ccnc2cc(-c3ccc(CN4CCCCC4)o3)ccc12 [GW557777] | 97.9% | 15% | 0% | 13% | 0% | 38% | 0% | 0% | 0% | 0% |
| CS(=O)(=O)c1cccc(CNc2nc(Nc3ccc4c(c3)CCC(=O)N4)ncc2C(F)(F)F)c1 | 48% | 0% | 26% | 56% | 83% | 85% | 0% | 0% | 58% | 0% |
| COC(=O)Nc1nc2ccc(Oc3ccc(NC(=O)Nc4cc(C(F)(F)F)ccc4F)cc3)cc2[nH]1.Cl [GW654607] | 94.2% | 7% | 0% | 98.5% | 88% | 15% | 0% | 73% | 94.9% | 0% |
| CCn1c(-c2nonc2N)nc2c(-c3ccccc3)ncc(OCCCN)c21.O=C(O)C(F)(F)F.O=C(O)C(F)(F)F [GSK260205] | 92.8% | 0% | 20% | 7% | 21% | 95.7% | 0% | 0% | 1% | 9% |
| CSc1ccc(NC2=C(c3ccc(Cl)cc3)C(=O)NC2=O)cc1 [SB-317658] | 22% | 3% | 0% | 0% | 0% | 0% | 0% | 14% | 0% | 29% |
| c1ccc(Oc2ccc(Nc3ccnc4cc(-c5ccc(CN6CCCCC6)o5)ccc34)cc2)nc1 [GW567143] | 100% | 0% | 0% | 50% | 11% | 25% | 0% | 7% | 37% | 0% |
| COc1cc(Nc2nccc(N3CCC(NC(=O)Nc4ccc5c(c4)OCO5)C3)n2)cc(OC)c1OC (stereo not drawn) [GSK1379766] | 98.8% | 0% | 0% | 40% | 12% | 0% | 0% | 14% | 66% | 0% |
| Cn1cc(-c2ccc3c(c2)CCN3C(=O)Cc2cc(F)cc(C(F)(F)F)c2)c2c(N)ncnc21 [GSK2635225] | 33% | 0% | 0% | 63% | 21% | 7% | 4% | 0% | 2% | 0% |
| CN(c1ccc2c(c1)nc(NCc1ccccc1)n2C)c1ccnc(Nc2ccc(CS(C)(=O)=O)cc2)n1.Cl [GW811603] | 89% | 0% | 17% | 36% | 46% | 0% | 23% | 54% | 43% | 0% |
